The whole screen tested about 4,800 compounds, of which about 410 (8.5%) showed an effect of 50% or more. The sample as a whole holds a higher share of strong results than the screen did.
What follows are compounds tested on Plasmodium falciparum (assay: Confirmatory screen in NF54 pLDH assay, in single point, at 2uM, 72h). Settings: timepoint 72 hour.
Format: functional, Erythrocyte

Compound | % Inhibition [%]
Cc1nn2c(-c3ccc(-c4ccccc4)cc3)ccnc2c1Br | 9
CC(NCC(O)Cn1c(-c2ccccc2)c(-c2ccccc2)c2ccc3ccccc3c21)c1ccccc1 (stereo unspecified) | 86
Cn1c2cn(-c3ccc(F)cc3)c(-c3ccccc3)c2c(=O)n1-c1ccccc1 | 6
O=C(Nc1onc2c1CCC2)c1ccc2ccccc2c1 | 41
C[N+]12CCCCC1C(OC(=O)C1(c3ccccc3)CCCC1)CCC2 (stereo unspecified) | 60
CC(C)N(C)S(=O)(=O)Nc1ccc(Br)cc1O | 9
O=C1NCCCOc2cccc(c2)[C@H]2c3ccc(cc3CCN2C(=O)CCN2CCOCC2)Oc2ccc(O)c1c2 | 50
CCc1cc(C(=O)N2CCCCCC2)c2c(C3CC3)nn(-c3ccc(F)cc3)c2n1 | 5
Cc1ccc(C2c3ccsc3CCN2CCC(=O)N2CCN(C(=O)Cc3cccs3)C(C)C2)cc1 (stereo unspecified) | 26
O=S(=O)(c1ccccc1C(F)(F)F)N1CC[C@]2(CCN(c3cccnc3)C2)C1 | 10
Cc1cc(F)ccc1-n1ccc(C(=O)N(C[C@H]2CCOC2)C2CC2)n1 | -12
Cc1nn(Cc2ccccc2)c(=O)n1-c1ccc(OCc2ccccc2)cc1 | -14
C#C[C@H](C)OC(=O)c1cccc(Nc2cnccn2)c1 | 10
Cc1ccc(NS(=O)(=O)c2ccc(NC(=O)CN(c3cc(Cl)ccc3C)S(C)(=O)=O)cc2)cc1C | -13
Cc1ccc(NC(=O)Cn2c(=O)n(Cc3ccco3)c(=O)c3ccccc32)c(C)c1 | -13
O=C(Nc1cccc2cccnc12)c1cncc(Br)c1 | -8
COc1ccc(NC(=O)CN2N=C(C(=O)Nc3ccccc3)CCC2=O)cc1 | -2
COc1cc2c(cc1OC)CN(C(=O)c1cccc(N3C(=O)C(C)(C)CS3(=O)=O)c1)CC2 | 3
C#CCN(CCCc1ccccc1C)[C@H]1CCS(=O)(=O)C1 | -23
O=C(O)CCCC(=O)NCCc1ccc(Cl)cc1 | -19
CCC1(CC)CCC(NC(=O)[C@@H]2CCCCC(=O)N2)CC1 | -14

Compound | % Inhibition [%]
Brc1cccc2c1OCC[C@@H]2Nc1ncnc2nc[nH]c12 | 4
CN(C)c1ccc(C2OCC3(CCC4(COC(c5ccc(N(C)C)cc5)OC4)O3)CO2)cc1 (stereo unspecified) | -5
O=C1c2ccccc2C(=O)N1Cc1cnn(CC(F)F)c1 | 12
CCCCCn1c(NCc2cc(Cl)ccc2O)nc2ccccc21 | 21
CCN1C(=O)CN(C(=O)c2cccc(C)c2)CC12CCOCC2 | 9
CC(C)CC[C@@H](CCNC1CCN(C)CC1)c1ccc(Cl)cc1 | 83
Oc1ccc(-n2c(-c3ccccc3)ccc2-c2ccccc2)cc1 | 12
CCC(=O)Nc1nc2c(OC)cc(NS(=O)(=O)c3c(C)noc3C)cc2s1 | 10
CCOc1ccc(C(=O)N2CCN(c3nnc4ccccn34)CC2)cc1 | 8
Cc1ccc(NC(=O)COC(=O)c2nccc3ccccc23)cc1 | 11
Cc1cc(NS(=O)(=O)c2cccs2)n(-c2ccncc2)n1 | 9
COc1cc(OC)nc(-n2nc(C)cc2C(=O)Nc2ccc(Cl)cc2)n1 | 18
COc1ccccc1N1CCN(Cc2nc3ccccc3c(=O)n2-c2ccc(F)cc2)CC1 | 12
CN1N=C(C(=O)NC2CCC3CCCCC3C2)CCC1=O (stereo unspecified) | -20
Cc1cc(C)c2nc(C)cc(Nc3ccc(O)cc3)c2c1 | 103
CC(C)c1ccc2ncnc(N[C@H]3CCc4[nH]cnc4C3)c2c1 | 101
c1ccc(-c2cccnc2NCc2cscn2)cc1 | -3
Cn1c(C(=O)N2CC[C@H](N)C2)ccc1-c1cccc(Br)c1 | 11
COc1ccc2cc3n(c2c1)C[C@](C(=O)NC1CCCCCC1)(c1ccccc1)N(Cc1cccc(Br)c1)C3=O | 10
Cc1cc(C(=O)Nc2ccc3ccccc3c2)co1 | -3
Cn1ccnc(N[C@@H](COc2ccccc2F)c2ccccc2)c1=O | 3

Compound | % Inhibition [%]
Cc1ccc(NC(=O)Nc2cc(C)ccc2N2CCCN(Cc3ccc(F)cc3)C2=O)cc1 | 30
O=C(Nc1nccnc1C(=O)O)c1ccc(Cl)cc1 | 14
Clc1ccccc1COc1ccc(CNC2CCCCC2)cc1 | 7
COc1cccc2c(N3CC[C@]4(CNC(=O)C4)C3)nccc12 | 2
O=C(c1cc2nc(-c3ccc(Cl)c(Cl)c3)cc(C(F)(F)F)n2n1)N1CCN(c2ccccc2)CC1 | -7
CCN(CC)c1ccc(C(=O)Nc2ccc3nc(N4CCCC4)cc(C)c3c2)cc1 | 93
NC1CC(NCCc2cccc3cccnc23)c2ccccc21 (stereo unspecified) | 36
O=C(CCc1nc2ccccc2c(=O)[nH]1)Nc1ccc(-n2cnnn2)cc1 | 6
CCOc1cc([C@H]2Nc3ccccc3C(=O)N2c2ccccc2)ccc1OCc1ccc(F)cc1 | -4
COC1CCCC1NC(=O)Nc1ncc(Br)cc1C (stereo unspecified) | 79
CC1(CCCCNC(=O)N2CC[C@H](S(C)(=O)=O)C2)OCCO1 | 6
CCc1ccc(NC(=O)[C@@H]2CCn3c(C(=O)c4ccccc4)ccc32)cc1 | 6
CC(=O)N[C@@H]1CN(Cc2nccn2Cc2ccccc2)C[C@H]1c1nccn1C | 12
Cc1nc(CC(=O)Nc2cc(C3CC3)nn2-c2ccccc2)cs1 | 8
COc1ccccc1-n1c(=O)[nH]c2nc(N3CCN(c4ccccn4)CC3)ncc2c1=O | 3
Cc1ccc(S(=O)(=O)Cc2nc3cc(C)c(C)cc3[nH]c2=O)cc1 | 2
Clc1cccc(N2CCN(Cc3ccc(OC4CCNCC4)cc3)CC2)c1 | 14
CC(C(=O)Nc1nccs1)N1CCCC(c2ccn[nH]2)C1 (stereo unspecified) | 45
Cn1c(=O)c2sc(N3CCCC3)nc2n(CC(=O)NC2CCCC2)c1=O | 4
